We go through seven compounds from PubChem BioAssay (Tox21).

SMILES strings stand for the structures. A number with no mark means an inactive call. Results filed as inconclusive are left out. Activity calls are given as the source filed them. Unless noted, the call rests on the fitted dose curve; in most records, active means well fitted curve in the direction sought with a large enough effect in the repeat runs; inconclusive means weak or mixed curves; inactive means no such curve, though single readings can be large; an effect the other way counts as inactive or inconclusive.

Assay [1] is described as follows: qHTS assay for small molecules that induce genotoxicity in human embryonic kidney cells expressing luciferase-tagged ATAD5 (AID 651632). Further: on the % scale 0 is the no-effect control and ±100 the full control effect; nearly all actives have a fitted effect of over 15% in size. In outline: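 Luminescence read-out: after 16 hr compound exposure at 37C, ATAD5-luciferase HEK293T cells received Amplite, 30 min RT, then CCD imaging. A rise in signal marks genotoxic stress.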
(In general: In qHTS, concentration-response curves come from the screen itself.)

Assay [2] is described as follows: qHTS assay for small molecule agonists of the p53 signaling pathway - cell viability (AID 651633; calls by dose curve; further: nearly all actives have a fitted effect of over 30% in size; further: potency means the concentration at half of the fitted maximal effect). Summed up:
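p53RE-bla cells, seeded at 4,000 per well and rested 5 h at 37 C/5% CO2, received compounds in DMSO for 16 h at 37 C. CellTiter-Glo was then added, and luminescence was read after 30 min at room temperature to gauge cytotoxicity.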

A short description of assay [3]: qHTS assay for small molecules that induce genotoxicity in human embryonic kidney cells expressing luciferase-tagged ATAD5 - cell viability (AID 651634; calls by dose curve; further: nearly all actives have a fitted effect of over 25% in size; further: potency means the concentration at half of the fitted maximal effect). In outline:
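HEK293T ATAD5-luc cells, 2,000/well; compound 15.5 hr, 37C/5% CO2; CellTiter-Fluor 30 min, 37C; fluorescence read.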

Assay [4] can be described thus: qHTS assay to test for compound auto fluorescence at 590 nm (red) in HepG2 cells (AID 720674). Further: on the % scale 0 is the no-effect control and ±100 the full control effect. Summed up:
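Intrinsic compound fluorescence in the red window (Ex/Em 540/590 nm) is measured in attached HepG2 cells exposed for 1 hr, DMSO vehicle as baseline, benchmarked to Rose Bengal sodium.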

A short description of assay [5]: qHTS assay to test for compound auto fluorescence at 535 nm (green) in HepG2 cells (AID 720675). Further: on the % scale 0 is the no-effect control and ±100 the full control effect.
Assay [6] in a line: qHTS assay to test for compound auto fluorescence at 460 nm (blue) in HEK293 cells (AID 720678). Further: on the % scale 0 is the no-effect control and ±100 the full control effect. In outline:
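HEK293 cells (2,000/well, medium with 10% dialyzed FBS) attached 4-5 hr, then exposed to compound overnight at 37C, 5% CO2. Blue fluorescence read at 405/460 nm, with triamterene as reference fluorophore.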

Assay [7] in a line: qHTS assay to test for compound auto fluorescence at 590 nm (red) in HEK293 cells (AID 720679). Further: on the % scale 0 is the no-effect control and ±100 the full control effect. In outline:
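HEK293 cells (2,000/well, 10% dialyzed FBS) attached 4-5 hr, then dosed with compound or DMSO and incubated overnight at 37C, 5% CO2. Red fluorescence read at 540/590 nm, Rose Bengal sodium as reference fluorophore.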

Assay [8] is described as follows: qHTS assay to test for compound auto fluorescence at 535 nm (green) in HEK293 cells (AID 720680). Further: on the % scale 0 is the no-effect control and ±100 the full control effect.
The nature of assay [9]: qHTS assay to test for compound auto fluorescence at 460 nm (blue) in HEK293 cell free culture (AID 720681). Further: on the % scale 0 is the no-effect control and ±100 the full control effect. Summed up: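 Test compounds were pinned into cell-free culture medium (DMEM with 10% FBS) and fluorescence was read directly at Ex/Em 405/460 nm. Signals were expressed as fluorescence equivalents of triamterene, with DMSO vehicle as control.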
Assay [10] is described as follows: qHTS assay to test for compound auto fluorescence at 535 nm (green) in HEK293 cell free culture (AID 720682). Further: on the % scale 0 is the no-effect control and ±100 the full control effect. Summed up: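 Read-out: 485/535 nm fluorescence intensity, calibrated against fluorescein. Medium only (DMEM + 10% FBS, no cells); test compound or DMSO vehicle added by pintool before plate reading.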
Assay [11] in a line: qHTS assay to test for compound auto fluorescence at 590 nm (red) in HEK293 cell free culture (AID 720683). Further: on the % scale 0 is the no-effect control and ±100 the full control effect. Summed up:
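Tox21 10K library compounds were pinned into cell-free DMEM with 10% FBS and fluorescence was read at excitation 540 nm. Activity is expressed as Rose Bengal sodium equivalency.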

Assay [12] in a line: qHTS assay to test for compound auto fluorescence at 590 nm (red) in HepG2 cell free culture (AID 720684). Further: on the % scale 0 is the no-effect control and ±100 the full control effect. Summed up: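 Ex 540 / Em 590 nm read of compound in cell-free MEM (10% FBS). Rose Bengal sodium reference.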
Assay [13] can be described thus: qHTS assay to test for compound auto fluorescence at 460 nm (blue) in HepG2 cell free culture (AID 720685). Further: on the % scale 0 is the no-effect control and ±100 the full control effect. In outline:
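Cell-free plates of MEM plus 10% FBS received 23 nL compound or DMSO vehicle; blue-channel (405/460 nm) intensity scored against triamterene as reference fluorophore.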

Assay [14] in a line: qHTS assay to test for compound auto fluorescence at 535 nm (green) in HepG2 cell free culture (AID 720686). Further: on the % scale 0 is the no-effect control and ±100 the full control effect.
Assay [15] can be described thus: qHTS assay to test for compound auto fluorescence at 460 nm (blue) in HepG2 cells (AID 720687). Further: on the % scale 0 is the no-effect control and ±100 the full control effect. Summed up: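 Cells (2,000/well in MEM with 10% FBS) attached overnight at 37 C, then were exposed to compound or DMSO for 1 hr at 37 C, 5% CO2. Fluorescence read at Ex/Em 405/460 nm, expressed as triamterene-equivalent signal.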
For assay [16], the target named is Glucocorticoid receptor (Homo sapiens) (UniProt P04150). Description: qHTS assay to identify small molecule agonists of the glucocorticoid receptor (GR) signaling pathway (AID 720691; active means well fitted activation curve with a large enough effect in the signal ratio in the repeat runs, not every such curve was filed as active; the % refers to the signal ratio; further: on the % scale 0 is the no-effect control and ±100 the full control effect). The note with it: GR-bla HeLa, beta-lactamase reporter ratio, 18 h; activation: at 62.4 µM (top of the series). In outline:
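HeLa GR-bla reporter line; cells pre-incubated 4 h, compound in DMSO 18 h at 37 C; LiveBLAzer B/G FRET substrate 2 h RT; fluorescence intensity read-out.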

For assay [17] the target is unchanged. Put plainly: qHTS assay to identify small molecule antagonists of the glucocorticoid receptor (GR) signaling pathway (AID 720692; active means well fitted inhibition curve with a large enough effect in the signal ratio in the repeat runs, not every such curve was filed as active; the % refers to the signal ratio; further: on the % scale 0 is the no-effect control and ±100 the full control effect). In outline: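 Read-out: beta-lactamase FRET substrate fluorescence, 2 h at room temperature, in HeLa cells stably carrying a GRE-driven bla reporter. Compounds were co-incubated with 5 nM dexamethasone agonist (final) for 18 h at 37 C.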

Assay [18] can be described thus: qHTS assay for small molecule disruptors of the mitochondrial membrane potential (AID 720635). Further: potency means the concentration at half of the fitted maximal effect. Summed up:
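HepG2 cells (2,000/well) attached overnight at 37C, then took compound for 1 hr at 37C, 5% CO2. Mito-MPS dye was added for 30 min; fluorescence was read at 490/535 nm (monomers) and 540/590 nm (aggregates).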

The nature of assay [19]: qHTS assay for small molecule disruptors of the mitochondrial membrane potential - cell viability (AID 720634; calls by dose curve;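 further: human HepG2 liver cancer cells; on the % scale 0 is the no-effect control and ±100 the full control effect; nearly all actives have a fitted effect of over 20% in size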). Summed up:
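Luminescence from CellTiter-Glo (ATP content) gave viability in HepG2 cells, read in the same wells as the MMP dye assay after 1 hr compound exposure at 37 C.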

Glucocorticoid receptor (Homo sapiens), sequence (P04150 whole entry, looked up): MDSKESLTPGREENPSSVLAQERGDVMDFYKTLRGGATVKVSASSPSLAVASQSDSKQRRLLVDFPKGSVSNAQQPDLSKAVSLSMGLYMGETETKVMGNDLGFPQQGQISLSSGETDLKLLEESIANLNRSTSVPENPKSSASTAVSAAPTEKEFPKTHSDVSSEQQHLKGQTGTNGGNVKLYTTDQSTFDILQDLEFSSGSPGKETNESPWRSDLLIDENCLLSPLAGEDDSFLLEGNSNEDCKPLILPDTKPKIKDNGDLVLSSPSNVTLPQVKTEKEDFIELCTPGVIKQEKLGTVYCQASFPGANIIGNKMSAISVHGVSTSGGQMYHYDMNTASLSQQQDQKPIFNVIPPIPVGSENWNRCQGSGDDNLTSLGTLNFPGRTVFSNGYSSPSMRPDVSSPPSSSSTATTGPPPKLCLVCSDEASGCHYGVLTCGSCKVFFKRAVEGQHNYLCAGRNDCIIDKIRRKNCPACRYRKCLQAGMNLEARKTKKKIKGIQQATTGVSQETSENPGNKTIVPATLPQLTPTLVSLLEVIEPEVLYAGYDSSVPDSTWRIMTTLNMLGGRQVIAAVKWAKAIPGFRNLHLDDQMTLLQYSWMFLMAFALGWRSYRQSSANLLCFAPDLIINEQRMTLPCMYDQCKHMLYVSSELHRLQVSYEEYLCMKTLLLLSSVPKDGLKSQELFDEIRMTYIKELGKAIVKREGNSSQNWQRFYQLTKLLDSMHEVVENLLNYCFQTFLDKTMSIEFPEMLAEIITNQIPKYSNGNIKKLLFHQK

On to `Clc1cc(Cl)c(-c2cc(Cl)c(Cl)cc2Cl)cc1Cl`, for which the Potency result in [1], in assay [2], in assay [3], in [5], in assay [6] and in [9] was “inactive” in each case. Also, the Potency entry in [13], in [14], in assay [15], in assay [16] and in [17] was “inactive” throughout. Besides, the outcome in assay [4], in assay [7], in assay [8], in assay [10], in [11] and in assay [12] was inactive.

Take `O=[N+]([O-])c1cccc2cccc([N+](=O)[O-])c12`: the Potency entry in assay [1], in assay [2], in assay [3], in assay [5], in [6] and in assay [9] was “inactive” in each case. In addition, the Potency result in assay [13], in assay [14], in [15] and in [16] was “inactive” in each case. In assay [18], the Potency is 9730 nM (active). Moreover, the outcome in assay [4], in assay [7], in [8], in assay [10] and in [12] was inactive.

Turning to `CCOC(=O)Cc1ccccc1`, the Potency result in [1], in assay [2], in assay [3], in assay [19], in [5] and in [9] was “inactive” throughout. The Potency result in [13], in [14], in [15], in [16] and in [17] was “inactive” each time. Besides, the compound was classed as inactive in assay [4], in assay [7], in [8], in assay [10], in [11] and in assay [12].

Turning to `COc1c2c(cc3c1OCO3)CCN(C)C2`, the Potency result in assay [1], in assay [2], in assay [3], in assay [16] and in [17] was “inactive” throughout. Moreover, the fluorescence, relative to Rose Bengal in assay [4] is 0.142% [at 18.6 µM]. Moreover, the results for the fluorescence, % of fluorescein control in assay [5] and in [14] were -0.0459% [at 18.6 µM] and -0.0107% [at 18.6 µM], respectively. The fluorescence, % of triamterene in [6] is 0.0083% [at 18.6 µM]. Also, the fluorescence, % of fluorescent control was -0.0835% [at 18.6 µM] in [7]; 0.395% [at 18.6 µM] in assay [9]; 0.174% [at 18.6 µM] in assay [11]; -0.0127% [at 18.6 µM] in assay [13]; -0.0807% [at 18.6 µM] in [15]. Moreover, the fluorescence, % of fluorescein in [8] is -0.0183% [at 18.6 µM]. Further, in assay [10], the activity change is -0.0284% [at 18.6 µM]. In assay [12], the fluorescence, % of Rose Bengal was -0.194% [at 18.6 µM].

Take `CCC[CH2][Sn]([CH2]CCC)([CH2]CCC)[O][Sn]([CH2]CCC)([CH2]CCC)[CH2]CCC`: the activation in assay [1] is -11.2% [at 8.08 µM]. For the same compound, the Potency in assay [2] was 533 nM (active); in [3], 377 nM (active); in assay [18], 75.2 nM (active). Also, the fluorescence, relative to Rose Bengal in assay [4] was -0.33% [at 3.72 µM]. For the same compound, the fluorescence, % of fluorescein control in assay [5] is -0.0029% [at 3.72 µM]; in assay [14] it was -0.0002% [at 3.72 µM]. Further, in assay [6], the fluorescence, % of triamterene is -0.1% [at 3.72 µM]. Moreover, the fluorescence, % of fluorescent control in [7] is -0.182% [at 3.72 µM]; in [9] it was -0.0236% [at 3.72 µM]; in assay [11] it was 0.113% [at 3.72 µM]; in assay [13] it was -0.0005% [at 3.72 µM]; in assay [15], 0.0007% [at 3.72 µM]. In addition, the fluorescence, % of fluorescein in assay [8] is 0.0128% [at 3.72 µM]. For the same compound, in assay [10], the activity change is 0.0175% [at 3.72 µM]. Also, the fluorescence, % of Rose Bengal in assay [12] is 0.0071% [at 3.72 µM].

Consider `Oc1cccc(Cl)c1Cl`, for which the Potency entry in assay [1], in assay [2], in assay [3], in assay [5], in assay [6] and in [9] was “inactive” in each case. Also, the Potency entry in assay [13], in assay [14], in [15], in assay [16] and in assay [17] was “inactive” each time. In assay [18], the Potency is 48800 nM (active). For the same compound, the compound was called inactive in assay [7], in assay [8], in assay [10], in assay [11] and in assay [12].

As for `COC(=O)/C=C(\C)OP(=O)(OC)OC`, the Potency entry in assay [1], in assay [2], in assay [3], in assay [5], in assay [6] and in [9] was “inactive” in each case. Also, the Potency result in assay [13], in assay [14] and in assay [15] was “inactive” throughout. The compound was called inactive in assay [4], in [8], in assay [10], in assay [11] and in assay [12].
